From PubChem BioAssay
Shown are actives, neighbours in structure and some others; about 10% of the full set was active somewhere.
Pf growth 96h = P. falciparum growth inhibition at 96 hour, primary screen for plastid delayed-death inhibitors; Potency, µM (series often up to 28.7 µM), most hits filed as inhibitors; P. falciparum luciferase reporter growth, 96 h; 320,000 tested, 6.9% active; active means well fitted inhibition curve with a large enough effect; inconclusive means small, poorly fitted or top-dose-only effect, or another doubt; inactive means no such curve, though single readings can be large or run the other way
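Infected RBCs, 2% Hct / 0.05% parasitemia final; luciferase-reporter P. falciparum; cpd 96 h, 37 C, 5% CO2; luciferase detection reagent; luminescence.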
SARS PLpro yeast = blocks SARS-CoV papain-like protease in a yeast assay; S. cerevisiae expressing SARS-CoV PLpro, growth rescue; Potency, µM (doses to about 32.9 µM), hits mostly activators; 330,000 tested, 0.19% active; further: nearly all actives have a fitted effect of over 55% in size
NS1 function inh = blocks influenza NS1 protein function; Potency, µM (top dose mostly 46.1 µM); 270,000 tested, 0.4% active; AID 2326; further: actives are rising curves; nearly all actives have a fitted effect of over 50% in size
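OD600 was taken as the measure of yeast growth restored by compound in an NS1-expressing S. cerevisiae strain. Cells had been washed out of glucose medium and diluted 1:100 into galactose -URA medium, pH 6.0.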
Pf growth 48h = inhibits P. falciparum growth in the first generation, 48 h. P. falciparum luciferase growth in erythrocytes, 48 h. Potency, µM (series often up to 28.7 µM), hits mostly inhibitors. 310,000 tested, 5.9% active; active means well fitted inhibition curve with a large enough effect; inconclusive means small, poorly fitted or top-dose-only effect, or another doubt; inactive means no such curve, though single readings can be large or run the other way
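Compounds are pin-transferred into medium, infected erythrocytes (2% hematocrit, 0.1% parasitemia final) are added, and plates sit one parasite generation at 37 C in 5% CO2. Detection reagent is then added and luminescence measured.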
Numbers stand for hits; - = inactive; ? = inconclusive; . = no result given. Unless noted, the call rests on the fitted dose curve.

SMILES	Pf growth 96h	SARS PLpro yeast	NS1 function inh	Pf growth 48h
COc1ccc(CNC(=S)Nc2ccccc2)cc1	13.1µM	-	?	?
O=C(Cc1ccc(NC2=NC3CS(=O)(=O)CC3S2)cc1)N1CCN(c2ccc(F)cc2)CC1 (stereo not drawn)	11.7µM	-	-	-
COc1ccc2c(c1)N(C(=O)CN1C(=O)C3CCCCC3C1=O)C(C)(C)C=C2C (stereo not drawn)	-	-	-	12µM
CSc1nc(N2CCOCC2)c2c3c(sc2n1)CCCC3	-	-	-	?
CC(Nc1ccc2ccccc2c1)C(=O)N/N=C/c1ccncc1 (stereo not drawn)	-	-	.	?
OCc1cc(CO)c(O)c(CCc2ccccc2)n1	4.7µM	-	-	.
CCOC(=O)c1c(-c2ccccc2)oc2ccc(OCC(O)CNCCN(C)C)cc12 (stereo not drawn)	?	-	-	2.1µM
O=S(=O)(Nc1ccc2c(c1)nc1n2CCN(Cc2ccccc2)C1)c1ccc(Cl)cc1	-	-	-	9.28µM
CC(C)NC(=O)c1cc2ccccc2o1	-	-	-	-
CC(C)N1CCN(Cc2coc3ccccc3c2=O)CC1CCO (stereo not drawn)	-	-	-	-
CCN(Cc1ccccc1)C(=O)c1cc2c(=O)oc3ccc(C)cc3c2s1	4.65µM	-	-	.
COc1ccc(C(C)(C)C)cc1NC(=O)c1cc(S(=O)(=O)N(C)C)ccc1N1CCCC1	9.3µM	-	?	13µM
Oc1ccccc1/C=N/NC(=S)NCCc1ccccc1	?	-	-	?
CCc1nc2ccccc2n1Cc1cc(=O)n2cc(C)ccc2n1	1.7µM	-	-	-
CC(C)OC(=O)C1Cc2ccccc2CN1S(=O)(=O)c1cccs1 (stereo not drawn)	?	-	-	?
Cc1cnc(C(=O)NC2CCSc3ccccc32)cn1 (stereo not drawn)	?	-	-	-
COc1ccc2c(c1)CC/C(=C\C=C\c1ccccc1OC)C2=O	?	-	-	-
COc1ccc(S(=O)(=O)NCCC(=O)NC(C)c2ccccc2)cc1 (stereo not drawn)	7.4µM	-	-	-
COc1ccccc1CC1CC(=O)N(c2ccccc2)C1=O (stereo not drawn)	9.3µM	-	-	-
Cc1[nH]c2ccccc2c1SCc1nnc(SCc2ccc(Cl)cc2)n1C	?	-	-	14.7µM
Cc1ccccc1NC(=S)NC(=O)COc1ccccc1C	-	-	-	-
CN(C)c1ccc(C(C(=O)NCc2ccccc2)N(Cc2cccnc2)C(=O)c2snc(C(N)=O)c2N)cc1 (stereo not drawn)	13µM	-	-	?
Cc1c(/C=N/NC(=O)c2cc(=O)[nH]c(=O)[nH]2)c2ccccn2c1C(=O)c1ccccc1	.	-	-	3.29µM
CC(C)CN(C(=O)COC(=O)CCc1nc2ccccc2s1)c1c(N)n(Cc2ccccc2)c(=O)[nH]c1=O	-	-	.	-
CCC(C(=O)Nc1ccccc1Cl)n1nc(C)c2c(C)n(-c3ccccc3)nc2c1=O (stereo not drawn)	-	-	-	?
SMILES	Pf growth 96h	SARS PLpro yeast	NS1 function inh	Pf growth 48h
Cc1nnc(SCC(=O)NC2CC2)s1	13.1µM	-	-	-
CCOC(=O)CC(=O)CSc1n[nH]c(=O)[nH]c1=O	-	-	-	-
Cc1cc2cc(CNC(=O)c3cccc([N+](=O)[O-])c3)ccc2n1C	?	-	-	-
CC(C)(C)c1cc(CCC(=O)NNC(=S)NC(=O)c2ccccc2)cc(C(C)(C)C)c1O	?	5µM	-	13µM
CC(=O)c1sc(NC(=O)c2cc(=O)c3ccccc3o2)nc1C	-	-	.	-
Cc1cc(C)c2nc(N3CCCC(C(=O)NC4CCCC4)C3)sc2c1 (stereo not drawn)	5.2µM	-	-	-
O=Nc1c(O)n(Cc2ccccc2)c2ccccc12	-	-	-	-
COc1ccccc1N1CCN(C2CCN(C(=O)c3cccc(F)c3)CC2)CC1	13.1µM	-	-	-
Cc1ccc2cc3cc(C(=O)NC4CC4)oc3nc2c1	?	-	-	-
CCOc1ccc(N(Cc2cc3cc(C)ccc3[nH]c2=O)S(=O)(=O)c2ccccc2)cc1	-	-	-	-
COc1cccc(OC)c1C(=O)Nc1ccc(S(=O)(=O)N2CCCCC2)cc1	3.29µM	-	-	-
Cc1ccc(/C=C2\SC(=S)N(CCC(=O)NCCCN3CCOCC3)C2=O)cc1	?	-	-	-
CC1CCN(S(=O)(=O)c2ccc(NC(=O)c3cccs3)cc2)CC1	-	-	-	4.7µM
CC1=CC(C)C2COC(c3ccc[n+](C)c3)C1C2C (stereo not drawn)	?	-	-	14.7µM
Cc1nn(C(C)C(=O)NC2CCCCC2)c(=O)c2nn(-c3ccccc3)c(C)c12 (stereo not drawn)	12µM	-	-	-
COc1cc2c(cc1OC)C(c1cccs1)N(C(=O)c1ccc(S(=O)(=O)N(C)C)cc1)CC2 (stereo not drawn)	13.1µM	-	-	10.4µM
C/C=C(\C)C(=O)Nc1cccc(C2=NOC3(C2)C[C@@H](C(N)=O)N(C(=O)c2cc([N+](=O)[O-])cc([N+](=O)[O-])c2C)C3)c1 (stereo partly drawn)	?	-	-	?
COc1ccc(-c2csc(N(CC3CCCO3)C(=O)c3ccc(C)cc3)n2)cc1 (stereo not drawn)	10µM	-	-	5.2µM
CC(C)c1ccc2[nH]c(O)c(N=NC(=S)NCCc3ccccc3)c2c1	9.3µM	?	-	?
CCN(Cc1ccccc1)C(c1ccncc1)c1nnnn1C(C)(C)C (stereo not drawn)	-	-	-	?
N#Cc1ccccc1S(=O)(=O)N1CCN(C(=O)C2CCC2)CC1	-	.	.	-
COc1cccc(CN(C(=O)/C=C/c2ccco2)C2CCS(=O)(=O)C2)c1 (stereo not drawn)	?	-	-	-
O=C(COc1ccc(Br)cc1)NCCNC(=O)c1ccncc1	-	?	-	-
FC(F)(F)c1cnc(-c2cnc(-c3ccccn3)nc2)c(Cl)c1	6.6µM	-	.	-
Cc1cc2nsnc2c(S(=O)(=O)N2CCN(C)CC2)c1C	-	-	-	-
SMILES	Pf growth 96h	SARS PLpro yeast	NS1 function inh	Pf growth 48h
CC1CCN(CCCNC(=O)C2CCC(CNS(=O)(=O)c3ccccc3)CC2)CC1 (stereo not drawn)	11.7µM	-	-	-
O=C(Cc1c[nH]c2ccccc12)NCC(=O)Nc1ccc(F)c(F)c1F	-	-	.	-
COc1ccc(NC(=O)CN2CCN(S(=O)(=O)N(C)C)CC2)cc1	-	-	-	-
CCn1cc(C2C(C(=O)Nc3cc(C)ccn3)=C(C)NC3=C2C(=O)CC(C)(C)C3)c(C)n1 (stereo not drawn)	?	-	-	-
COc1cccc(C(=O)NCC(c2ccco2)N2CCc3ccccc3C2)c1 (stereo not drawn)	-	-	.	?
Cc1cc(C)n(-c2nc(N(C)C)nc(N(C)C)n2)n1	-	-	-	?
CS(=O)(=O)N(Cc1ccco1)CC(O)Cn1c2ccccc2c2ccccc21 (stereo not drawn)	.	-	-	9.3µM
CCN1CCN(c2ccc(NC(=O)c3ccc([N+](=O)[O-])o3)cc2Cl)CC1	?	-	.	?
CN(C)c1cc[n+](CC(=O)c2ccc(-c3ccccc3)cc2)cc1	?	-	.	4.7µM
